Reference: ChEMBL document CHEMBL1961873, “Compounds: GSK PKIS; Assays: Nanosyn kinase panel” (2012)

molecular target: Protein kinase C beta type (Homo sapiens) (UniProt P05771); conditions: at 1 µM
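Also: GSK PKIS screen, average inhibition of the PKC-beta2 splice variant.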

Sequence of Protein kinase C beta type (Homo sapiens) (P05771 2-671 limits assumed): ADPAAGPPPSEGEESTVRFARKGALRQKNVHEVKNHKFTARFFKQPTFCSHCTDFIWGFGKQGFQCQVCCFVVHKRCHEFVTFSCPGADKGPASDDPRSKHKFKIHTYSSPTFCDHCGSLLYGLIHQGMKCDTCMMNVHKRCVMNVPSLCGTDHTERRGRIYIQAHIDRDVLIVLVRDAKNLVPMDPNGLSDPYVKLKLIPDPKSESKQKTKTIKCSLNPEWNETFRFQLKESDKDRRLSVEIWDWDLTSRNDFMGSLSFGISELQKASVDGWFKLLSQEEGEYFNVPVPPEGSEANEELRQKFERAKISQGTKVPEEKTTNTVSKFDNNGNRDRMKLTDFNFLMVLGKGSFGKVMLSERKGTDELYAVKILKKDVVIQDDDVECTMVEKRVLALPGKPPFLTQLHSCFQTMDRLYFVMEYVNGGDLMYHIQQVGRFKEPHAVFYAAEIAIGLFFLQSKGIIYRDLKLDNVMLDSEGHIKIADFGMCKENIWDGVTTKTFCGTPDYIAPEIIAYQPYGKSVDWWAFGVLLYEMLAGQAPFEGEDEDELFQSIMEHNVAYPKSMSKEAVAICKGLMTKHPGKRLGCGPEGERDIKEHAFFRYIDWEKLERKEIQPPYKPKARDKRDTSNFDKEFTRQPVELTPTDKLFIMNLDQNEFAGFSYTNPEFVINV

| SMILES | inhibition [%] |
| --- | --- |
| COc1ccc(-c2coc3ncnc(N)c23)cc1 | 2.4 |
| Cc1cc(O)cc(C)c1/C=C/c1cncc(-c2nn[nH]n2)c1 | 4.04 |
| NCc1ccc(-c2nc(-c3ccc(Cl)c(O)c3)c(-c3ccncc3)[nH]2)cc1 | 10.8 |
| Cc1ccc(C(=O)NC2CCCCC2)cc1-c1ccc(C(=O)NCC2CC2)cc1 | 3.12 |
| COc1cccc(-n2ncc3c(N/N=C/c4cccc(F)c4)ncnc32)c1 | 3.14 |
| [O-][S+]1CCN(Cc2ccc(-c3ccc4ncnc(Nc5ccc(OCc6ccccc6)c(F)c5)c4c3)o2)CC1 | 0.5 |
| COc1cc2c(cc1Nc1nc(N3CCc4ccccc43)c3cc[nH]c3n1)N(C(=O)CN(C)C)CC2 | 1.29 |
| COc1cc2ncn(-c3cc(OCc4ccccc4Cl)c(C(N)=O)s3)c2cc1OC | 0.76 |
| COc1ccccc1Nc1ncc(-c2ccccc2)o1 | 1.8 |
| c1cnn2ncc(-c3ccnc(Nc4ccc5c(c4)OCCO5)n3)c2c1 | 5.22 |
| CS(=O)(=O)CCN(CC#N)Cc1ccc(-c2ccc3ncnc(Nc4ccc(OCc5cccc(F)c5)c(Cl)c4)c3c2)o1 | 0.66 |
| CS(=O)(=O)CCNCc1ccc(-c2ccc3ncnc(Nc4ccc(OCc5cccc(F)c5)c(C(F)(F)F)c4)c3c2)o1 | 2.44 |
| COc1ccc(-c2nn3ncccc3c2-c2ccnc(Nc3ccc(Cl)c(C(F)(F)F)c3)n2)cc1 | 0.81 |
| CCn1c(-c2nonc2N)nc2ccncc21 | 0.57 |
| Nc1ncnc2occ(-c3ccc(NC(=O)Nc4cccc(C(F)(F)F)c4)cc3)c12 | 2.2 |
| CC(C)=Cc1cccc2c1/C(=N/Nc1ccc(S(N)(=O)=O)cc1)C(=O)N2 | 1.68 |
